Test results as given in the supplement of paper PMC9694430.

How the values were obtained:
Test in all cases: thermal shift delta Tm vs DMSO control; higher = stronger stabilization (binding)
Settings in all cases: 12.5 µM; protein concentration 2 µM
[1] = tested on: LOC_OS04G57630-cb004
Procedure, shortened: (§1)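 Compounds dissolved in DMSO were added to purified rice kinase domain constructs, which had been expressed in E. coli, for differential scanning fluorimetry. Each well held 19.5 μl of 2 μM kinase in 100 mM potassium phosphate pH 7.5, 150 mM NaCl, 10% glycerol and 5 × SYPRO Orange. Fluorescence was followed from 25°C to 95°C at a rate of 0.05°C/s. Shifts in Boltzmann-fitted melting temperature are triplicate means relative to DMSO-only protein.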

[2] = tested on: LOC_OS05G07850-cb002
Procedure, shortened: as §1

[3] = tested on: LOC_OS05G16824-cb004
Procedure, shortened: as §1

[4] = tested on: LOC_OS05G28520-cb001
Procedure, shortened: as §1

[5] = tested on: LOC_OS05G30820-cb001
Procedure, shortened: as §1

[6] = tested on: LOC_OS05G43570-cb004
Procedure, shortened: as §1

[7] = tested on: LOC_OS06G16330-cb003
Procedure, shortened: as §1

[8] = tested on: T1, LOC_OS06G22820-cb001
T1 sequence (whole entry): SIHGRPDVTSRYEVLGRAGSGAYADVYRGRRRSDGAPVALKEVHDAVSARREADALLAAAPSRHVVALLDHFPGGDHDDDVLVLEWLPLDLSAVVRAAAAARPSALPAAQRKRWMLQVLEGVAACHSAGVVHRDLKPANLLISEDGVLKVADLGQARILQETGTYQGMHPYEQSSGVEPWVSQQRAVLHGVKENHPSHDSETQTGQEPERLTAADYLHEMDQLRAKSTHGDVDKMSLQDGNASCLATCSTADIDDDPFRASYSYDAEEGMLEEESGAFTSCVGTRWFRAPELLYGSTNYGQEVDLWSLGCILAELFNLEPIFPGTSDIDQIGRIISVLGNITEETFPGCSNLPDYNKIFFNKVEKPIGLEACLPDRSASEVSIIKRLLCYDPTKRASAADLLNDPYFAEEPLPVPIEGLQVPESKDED
Procedure, shortened: as §1

[9] = tested on: LOC_OS07G06570-cb004
Procedure, shortened: as §1

[10] = tested on: LOC_OS07G07230-cb001
Procedure, shortened: as §1

LOC_OS06G16330-cb003, sequence (as listed by the source): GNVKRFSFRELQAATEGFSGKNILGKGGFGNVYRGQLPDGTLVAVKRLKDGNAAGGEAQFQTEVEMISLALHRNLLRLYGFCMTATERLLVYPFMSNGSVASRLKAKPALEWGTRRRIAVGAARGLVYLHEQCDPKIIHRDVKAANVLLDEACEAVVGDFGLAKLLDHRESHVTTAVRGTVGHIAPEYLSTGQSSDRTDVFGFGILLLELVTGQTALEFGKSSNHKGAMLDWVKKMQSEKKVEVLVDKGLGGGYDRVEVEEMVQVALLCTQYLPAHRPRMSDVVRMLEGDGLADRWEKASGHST

Row | SMILES | thermal shift delta Tm [1] [°C] | thermal shift delta Tm [2] [°C] | thermal shift delta Tm [3] [°C] | thermal shift delta Tm [4] [°C] | thermal shift delta Tm [5] [°C] | thermal shift delta Tm [6] [°C] | thermal shift delta Tm [7] [°C] | thermal shift delta Tm [8] [°C] | thermal shift delta Tm [9] [°C] | thermal shift delta Tm [10] [°C]
1 | Cc1cc(N2CCOCC2)cc2[nH]c(-c3c(NC[C@@H](O)c4cccc(Cl)c4)cc[nH]c3=O)nc12 | -0.02 | 9.39 | 5.37 | 1.06 | 0.82 | 0.65 | 4.87 | 0.56 | -0.16 | 0.74
2 | COc1cc2ncnc(Oc3cccc(NC(=O)Nc4cc(C(C)(C)C(F)(F)F)on4)c3)c2cc1OC | 0.6 | 2.95 | -2.76 | 0.72 | 0.54 | 0.45 | 0.19 | 0.58 | 1.77 | 0.79
3 | COc1ccc(F)c(F)c1C(=O)c1cnc(NC2CCN(S(C)(=O)=O)CC2)nc1N | 0.37 | 3.17 | -1.46 | 0.04 | 0.47 | 0.11 | 1.56 | 0.23 | 0.61 | 0.3
4 | CCc1cc(Nc2nccc(-c3c(-c4ccc(OC)c(C(=O)Nc5c(F)cccc5F)c4)nc4ccccn34)n2)c(OC)cc1N1CCC(N2CCN(S(C)(=O)=O)CC2)CC1 | -0.18 | 0.07 | -0.08 | 1.11 | 0.41 | 0.31 | -0.08 | 0.94 | 0.75 | 0.69
5 | CC(C)Nc1cc(-c2c[nH]c(C(=O)N[C@H](CO)c3cccc(Cl)c3)c2)c(Cl)cn1 | -0.02 | 2.27 | -2.75 | 0.6 | 0.63 | 0.49 | 0.62 | 0.65 | 1.26 | -0.16
6 | CCNC(=O)Nc1ccc(-c2nc3c(c(N4CCOC[C@@H]4C)n2)CCN(C2COC2)C3)cc1 | 0.05 | 0.56 | -1.52 | 0 | 0.54 | 0.3 | 0.18 | 0.27 | 1.06 | 0.66
7 | C=CC(=O)Nc1cccc(Nc2nc(Nc3ccc(OCCOC)cc3)ncc2F)c1 | 3.06 | 12.6 | 5.6 | 1.99 | 1.06 | 1.03 | 7.95 | 0.96 | 0.79 | 0.63
8 | CNC(=O)c1ccc(C)c(-n2c(C)cc(OCc3ccc(F)cc3F)c(Br)c2=O)c1 | 0.7 | 0.4 | 0.62 | 0.4 | 0.44 | 0.56 | 0.1 | 0.38 | 0.59 | -0.01
9 | Cn1c(=O)c(F)c(Nc2ccc(I)cc2F)c2c(=O)n(C[C@@H](O)CO)cnc21 | 0.47 | 1.59 | -1.32 | 0.23 | 0.72 | 1.08 | 0.18 | 0.76 | 0.33 | 0.02
10 | COc1cccc(-c2cc(=O)c3ccccc3o2)c1N | -0.72 | 0.19 | -2.84 | 0.24 | 0.41 | 0.15 | -0.2 | 0.44 | 0.29 | 0.35
11 | COCCOc1cnc2ccn([C@H](C)c3nnc4c(F)cc(-c5cnn(C)c5)cn34)c(=O)c2c1 | 0.33 | 0.47 | -0.61 | 0.19 | 0.72 | 0.35 | 2.3 | 0.29 | 1.07 | 0.81
12 | COc1ccc(COc2ccc(Cc3cnc(N)nc3N)cc2OC)cc1 | 0.05 | 0.49 | -1.41 | 0.33 | 0.26 | 0.4 | 1.65 | 0.41 | 0.82 | -0.38
13 | O=C(/C=C/c1ccc2ccccc2n1)c1ccncc1 | 3.08 | 9.31 | 4.2 | 0.46 | 0.47 | 0.37 | 1.41 | 0.76 | 0.69 | 0.31
14 | Cc1ccc(C(=O)Nc2ccc(Oc3cc4cnn(C)c4cc3-c3cn[nH]c3)c(F)c2)c(=O)n1-c1ccc(F)cc1 | 1.06 | 12.9 | 0.64 | 0.91 | 0.24 | 1.08 | 5.02 | 1.28 | 1.37 | -0.23
15 | Cc1cc2c(F)c(Oc3ncnn4cc(OC[C@@H](C)O)c(C)c34)ccc2[nH]1 | 0.32 | 2.97 | -0.74 | 0.85 | 0.47 | -0.02 | 0.19 | 0.53 | 0.51 | 0.51
16 | c1nc2c(NC3CCCCC3)nc(Nc3ccc(N4CCOCC4)cc3)nc2[nH]1 [Reversine] | 3.78 | 12 | 11.7 | 0.53 | 4.07 | 1.11 | 8.57 | 0.3 | 1.48 | 1.02
17 | Cc1cc(Nc2cc(N)ncn2)c(=O)n2c1C(=O)NC21CCCCC1 | 0.21 | 5.64 | 1.99 | -0.15 | 0.03 | 0.05 | 0.4 | 0.25 | 0.6 | 0.71
18 | N#Cc1ccc2ncnc(NCCc3ccccc3)c2c1 [Senexin A] | 0.34 | 4.61 | 4.32 | 0.11 | 0.16 | 0.23 | 2.48 | 0.4 | 1.46 | 0.54
19 | COc1cc2ncnc(Nc3ccc(F)c(Cl)c3)c2cc1OCCCN1CCOCC1 [Gefitinib (ZD1839)] | -0.05 | 9.4 | -0.18 | 0.21 | 0.41 | 0.31 | 2.35 | 0.63 | 0.99 | 0.24
20 | CN1CC[C@H](c2c(O)cc(O)c3c(=O)cc(-c4ccccc4Cl)oc23)[C@H](O)C1 [Flavopiridol (Alvocidib)] | 0.36 | 5.16 | 2.71 | -0.27 | 0.85 | 0.07 | 3.19 | 1.43 | 0.96 | 0
21 | CNc1nc(Nc2cn(C(C)(C)C#N)nc2C)ncc1C(F)(F)F | 0.21 | 3.12 | 1.76 | 0.47 | 0.36 | 0.56 | 0.81 | 0.4 | 0.68 | -0.13
22 | COc1cc2c(N3CCN(C(=O)Nc4ccc(OC(C)C)cc4)CC3)ncnc2cc1OCCCN1CCCCC1 [Tandutinib (MLN518)] | 2.05 | 1.44 | 0.72 | 0.2 | 0.16 | 0.41 | -1.38 | 0.3 | 1.1 | 0.38
23 | CN(C)Cc1cccc(N=C(c2ccccc2)c2c(O)[nH]c3cc(C(=O)N(C)C)ccc23)c1 | 0.46 | 5.73 | 3.8 | -0.08 | 0.49 | 0.76 | 0.77 | 0.98 | 0.59 | -0.37
24 | CN(C)C[C@@H]1CCn2cc(c3ccccc32)C2=C(C(=O)NC2=O)c2cn(c3ccccc23)CCO1 | -0.32 | 5.79 | 2.45 | 0.65 | 0.63 | 0.63 | 0.27 | 0.46 | 2.56 | 0.33
